Experimental data taken from ChEMBL document CHEMBL3988442, “University of Dundee, Small-Polar-MMV Screening Library” (2021).
Among all 38,000 compounds or so, about 1,200 (3.2%) showed an effect of 50% or more. The median lay at about -58%. Many of the other results were omitted from the sample, so strong results are more common in it than they were.

The compounds below were run on Plasmodium falciparum (assay: Calibr Malaria Delayed Death Assay SOP). Conditions: concentration 4.99e-06 (unit not given; other assays of the set use mol/L).
Format: functional, organism-based
Parameters: scale not given: in the data most compounds retested in dose-response had high values
In the case of `Cc1ccc(CN2CC[C@@]3(O)CCN(S(=O)(=O)N(C)C)C[C@H]3C2)cc1C`, the “Percent Effect” value is reported as 52.24%.
In the case of `CNc1cncc(C2CCCN2Cc2cccc(C)n2)n1` (configuration not stated), the “Percent Effect” value is reported as -46.34%.
For `Cc1ccc2cccc(S(=O)(=O)N(C)CC3CCN(C)C3)c2n1` (configuration not stated), the “Percent Effect” value was 35.25%.
`CCC[C@@H]1CN(C(=O)c2ccccc2-c2ccccc2)C[C@H]1N(C)C` was tested, and the “Percent Effect” value was 18.3%.
For `CC(C)(C)OC(=O)N1CCCc2ccc(NCc3ccon3)cc21`, the “Percent Effect” value was -36.28%.
`CC(Oc1ccc2c(c1)OCO2)C(=O)Nc1ccon1` (configuration not stated) was tested, and the “Percent Effect” value was -56.4%.
In the case of `CC(Nc1ccc(F)cc1)c1nnnn1-c1ccccc1` (configuration not stated), the “Percent Effect” value is reported as -147.9%.
`COCCC(=O)N(Cc1ccccn1)Cc1ccccc1C` was tested, and the “Percent Effect” value was -111.9%.
`COc1cc(CNC(C)Cn2cccn2)cc2c1OCO2.Cl` (configuration not stated) was tested, and the “Percent Effect” value was -35.84%.
For `CN(C)Cc1nnc2n1CCN(Cc1ccccn1)CC2`, the “Percent Effect” value was -1.592%.
In the case of `Cc1ccc(CNC(c2cccc(F)c2)c2nccn2C)o1.Cl` (configuration not stated), the “Percent Effect” value is reported as 35.29%.
`CC(C)CNC(=O)CN(Cc1ccc(F)cc1)S(C)(=O)=O` was tested, and the “Percent Effect” value was -57.65%.
With `CN(Cc1ccco1)[C@@H]1CN(CC2CCOCC2)C[C@@H]2CCCO[C@@H]21.O=C(O)C(F)(F)F.O=C(O)C(F)(F)F` the “Percent Effect” value was 11.5%.
For `Cc1cc(C2CCCN(CC(=O)N3CCCc4ccccc43)C2)n[nH]1` (configuration not stated), the “Percent Effect” value was -11.77%.
With `Cc1ccc(NC(=O)Nc2cnc(N3CCN(C)CC3)nc2)cc1` the “Percent Effect” value was 58.27%.
With `CC(C)(C)OC(=O)N1CCN(c2nnc(Br)s2)CC1` the “Percent Effect” value was -125.7%.
With `Cc1csc(N2CCN(C(=O)CCn3cccn3)CC2)n1` the “Percent Effect” value was -135.1%.
For `CCC[C@H]1CN(Cc2cscn2)C[C@@H]1NC(=O)C1(COC)CCC1`, the “Percent Effect” value was -24.11%.
For `COCC(C)NCc1nc(-c2ccc(C)cc2)c(-c2ccccn2)[nH]1` (configuration not stated), the “Percent Effect” value was 45.68%.
With `CSc1ccc(-c2nc(CN3CCC(CN)C3)c(C)o2)cc1` (configuration not stated) the “Percent Effect” value was 88.32%.
In the case of `CNC(=O)CNC(=O)Nc1cc(-c2ccccc2)ns1`, the “Percent Effect” value is reported as -97.73%.
For `Cc1nccn1Cc1nnc(C2CCCN(c3ncccc3F)C2)n1C` (configuration not stated), the “Percent Effect” value was -123.3%.
For `CC(C)n1ncc2c1NC(=O)CC21C(=O)Nc2c(Cl)ccc(Cl)c21` (configuration not stated), the “Percent Effect” value was 83.19%.
For `COc1cc(F)ccc1-c1cc(CO)ccn1`, the “Percent Effect” value was -93.03%.
With `CCN1CCN(c2ccc(F)cc2C(C)NCc2ccnn2C)CC1` (configuration not stated) the “Percent Effect” value was 75.25%.
In the case of `CN(C)CC1(O)CCCN(c2noc(-c3ccccc3)n2)CC1` (configuration not stated), the “Percent Effect” value is reported as -4.701%.
For `COc1cccc(C(=O)N2CCN(CC(O)c3ccccc3)CC2)c1` (configuration not stated), the “Percent Effect” value was -38.78%.
With `Cn1cc(Br)c(C(=O)NCCCn2cc(Cl)cn2)n1` the “Percent Effect” value was -63.62%.
`Cc1cc(NC(=O)Cc2ccc3c(c2)OCO3)n(C)n1` was tested, and the “Percent Effect” value was -77.02%.
For `CC1CCN(CC(O)Cn2cnc3ccc(Cl)cc3c2=O)CC1` (configuration not stated), the “Percent Effect” value was 28.19%.
`COCCO[C@@H]1CCN(C(=O)c2occc2C)[C@H]1Cc1cnn(C)c1` was tested, and the “Percent Effect” value was -35.95%.
For `CCNC(=O)[C@@H]1C[C@H](N)CN1c1cc(C(F)(F)F)nc(N2CCCC2)n1`, the “Percent Effect” value was 54.16%.
In the case of `N#Cc1ccc(N2CCC3(CCC(=O)N3Cc3ccncc3)CC2)nc1.O=C(O)C(F)(F)F.O=C(O)C(F)(F)F`, the “Percent Effect” value is reported as -114.1%.
`CNS(=O)(=O)C1CCN(c2cc(C(C)C)nc(C(C)C)n2)C1` (configuration not stated) was tested, and the “Percent Effect” value was -29.56%.
With `Cn1cc(CN2C[C@@H]3COC[C@]3(COCC3CC3)C2)cn1.O=C(O)C(F)(F)F` the “Percent Effect” value was -16.85%.
`COc1ccc(-c2cc(CNc3ncnc4c3CCNCC4)no2)cc1` was tested, and the “Percent Effect” value was 13.56%.
With `OC(CN1CCN(CC2CCCCC2)CC1)c1ccccc1` (configuration not stated) the “Percent Effect” value was 2.939%.
In the case of `CCN1CC(CN2CCOCC2)Oc2ncccc2C1=O` (configuration not stated), the “Percent Effect” value is reported as -121.7%.
For `CCN(CC)C(CNS(=O)(=O)NCc1ccccc1)c1ccco1` (configuration not stated), the “Percent Effect” value was 65.52%.
In the case of `Cc1noc2ncc(S(=O)(=O)N3CCCC(C)(C)CC3)cc12`, the “Percent Effect” value is reported as -55%.
`CSCc1noc(CN2CCCCC2CCc2ccc(O)cc2)n1` (configuration not stated) was tested, and the “Percent Effect” value was -58.4%.
In the case of `CC1(C)CN(C(CNS(C)(=O)=O)c2ccc(Cl)cc2)CCO1` (configuration not stated), the “Percent Effect” value is reported as -25.75%.
`Cc1cc(C)n(C2CN(CC(=O)N(C)Cc3cnn(C)c3)C2)n1` was tested, and the “Percent Effect” value was -103.6%.
With `Cn1ncc2c(=O)[nH]c(CN3CCCC3c3cccs3)nc21` (configuration not stated) the “Percent Effect” value was -14.29%.
In the case of `CS(=O)(=O)c1ccc(CN2CCCCC2c2cccc(F)c2)cc1` (configuration not stated), the “Percent Effect” value is reported as -43.63%.
In the case of `Cc1cc(C(=O)N2CCn3cc(CN4CCCCC4)nc3C2)no1`, the “Percent Effect” value is reported as -18.56%.
In the case of `Cc1cccnc1[C@H](C)Nc1nc(-c2cccnc2)nc2c1CNC2`, the “Percent Effect” value is reported as 77.9%.
In the case of `CC(CNC(=O)C1(c2ccc(F)cc2)CC1)CN1CCCC1=O` (configuration not stated), the “Percent Effect” value is reported as 8.838%.
With `Cc1ccc(O)c(CNc2cccc(CN3CCSCC3)c2)n1` the “Percent Effect” value was -16.46%.
With `CC[C@H]1CN2CC[C@H]1C[C@@H]2CNC(=O)Nc1cc(OC)cc(OC)c1` the “Percent Effect” value was 63.7%.
`Cn1ncc(N2CCOC(CCNC(=O)CO)C2)cc1=O` (configuration not stated) was tested, and the “Percent Effect” value was -51.52%.
`COCCN1CCCCC12CC(=O)N(c1ccccc1OC)C2.O=C(O)C(F)(F)F` (configuration not stated) was tested, and the “Percent Effect” value was -87.11%.
`c1cnc(N2CCC3(COCc4cnc(N5CCOCC5)nc43)C2)nc1` (configuration not stated) was tested, and the “Percent Effect” value was -59.23%.
In the case of `Cc1ncc(CN(C)CC(O)c2cccc(C(F)(F)F)c2)s1` (configuration not stated), the “Percent Effect” value is reported as 53.4%.
For `Clc1ccc(C(CNCc2ccncc2)n2cccn2)cc1` (configuration not stated), the “Percent Effect” value was -53.83%.
In the case of `Fc1cnc(N2CCCC3(CCN(Cc4cccs4)C3)C2)nc1.O=C(O)C(F)(F)F.O=C(O)C(F)(F)F` (configuration not stated), the “Percent Effect” value is reported as 67.75%.
For `O=C1Nc2ccccc2/C1=C1\CCCCN1`, the “Percent Effect” value was -131%.
`Cc1ccccc1CCC1CCCN(Cc2nnc(-c3ccco3)o2)C1` (configuration not stated) was tested, and the “Percent Effect” value was -11.7%.
In the case of `Oc1cccc(-c2cc(C3CCN(Cc4cncnc4)C3)ccn2)c1` (configuration not stated), the “Percent Effect” value is reported as -16.47%.
For `COc1cccc(CN2CC(=O)N(c3ccccc3C)CC2C)c1OC` (configuration not stated), the “Percent Effect” value was 52.42%.
`O=S(=O)(NCCN1CC=CC1)c1cncc(Cl)c1` was tested, and the “Percent Effect” value was -138.1%.
For `COCCn1ccnc1C1CCN(C(=O)CSc2nnc(C)s2)CC1`, the “Percent Effect” value was -110.9%.
`CN1CCC(N2CCC(C(=O)N(C)C)CC2)CC1.O=C(O)C(F)(F)F.O=C(O)C(F)(F)F` was tested, and the “Percent Effect” value was -35.37%.
`CC(NCCCN1CCCC1=O)c1cc(Br)ccc1O` (configuration not stated) was tested, and the “Percent Effect” value was 50.26%.
With `CCc1nnc(SCc2cc(=O)n3c4c(sc3n2)CCCC4)[nH]1` the “Percent Effect” value was -134.4%.
In the case of `CC(C)Oc1ccc(CNC(=O)c2cc(C(N)=O)cs2)cc1F`, the “Percent Effect” value is reported as -80.32%.
`CC(C)(CNC(=O)C(C)(C)c1ccccc1F)C(N)=O` was tested, and the “Percent Effect” value was -90.26%.
For `O=C(O)C(F)(F)F.c1ccc(NC[C@@H]2CCC[C@@H]3CN(Cc4nccs4)C[C@@H]32)nc1`, the “Percent Effect” value was 55.03%.
In the case of `Cc1cc(N2CCC(NC(C)Cc3ccsc3)CC2)nc(C)n1` (configuration not stated), the “Percent Effect” value is reported as 85.1%.
`Cc1cc(CN2CCN(C(=O)C(C(C)C)n3cncn3)CC2)on1` (configuration not stated) was tested, and the “Percent Effect” value was -30.78%.
For `O=C1CCC(=O)N1CCn1nnc(-c2ccc(Br)cc2)n1`, the “Percent Effect” value was -91.28%.
`Cc1nc(NC2(CN3CCCCC3)CCCCC2)c2cnn(C)c2n1` was tested, and the “Percent Effect” value was 54.86%.
`CC(=O)c1c(C)nn(CC(=O)Nc2ccc(Br)cc2)c1C` was tested, and the “Percent Effect” value was 66.34%.
In the case of `Cc1ccc(CS(=O)(=O)NCc2ccco2)cc1`, the “Percent Effect” value is reported as -37.35%.
For `COC(C)(CNS(=O)(=O)c1cn(C)cn1)c1ccccc1F` (configuration not stated), the “Percent Effect” value was -43.86%.
For `c1ccc(CN(Cc2ncc[nH]2)Cc2nccs2)cc1`, the “Percent Effect” value was 15.24%.
With `COc1ccc(CN2CCC3(CCCN(c4ncc(F)cn4)C3)C2)cc1.O=C(O)C(F)(F)F` (configuration not stated) the “Percent Effect” value was 86.34%.
For `Fc1cnc(N2CCCC3(CN(Cc4cccs4)CCO3)C2)nc1.O=C(O)C(F)(F)F` (configuration not stated), the “Percent Effect” value was -85.22%.
`CCN1CC2(CC1=O)CN(C(=O)c1ccco1)CCN(C(=O)C(C)C)C2` (configuration not stated) was tested, and the “Percent Effect” value was -62.73%.
`CCOC(=O)N[C@H]1C[C@@H](C(=O)NCCc2cccc(Cl)c2)N(C)C1` was tested, and the “Percent Effect” value was -112.6%.
With `CC(=O)NCCNC(=O)CN1CCCC1c1c(C)nn(C)c1C` (configuration not stated) the “Percent Effect” value was -114%.
With `CCc1noc(CN(Cc2cccs2)C2CC2)n1` the “Percent Effect” value was -139.3%.
With `Cc1csc(C2(NC(=O)CCNC(=O)C(C)(C)C)CCCC2)n1` the “Percent Effect” value was -41.74%.
In the case of `CC(C)CC(NC(=O)c1ccn(C)c(=O)c1)c1ccccc1` (configuration not stated), the “Percent Effect” value is reported as -106.6%.
`Cc1nc(NC2CCS(=O)(=O)CC2)cc(C2CCCNC2)n1` (configuration not stated) was tested, and the “Percent Effect” value was -36.14%.
In the case of `CCC(NCc1ccccn1)c1ccccc1OCC(=O)NC` (configuration not stated), the “Percent Effect” value is reported as -34.3%.
`Fc1cccc(N2CCCC3(CN(Cc4ccccn4)CCO3)C2)c1.O=C(O)C(F)(F)F.O=C(O)C(F)(F)F.O=C(O)C(F)(F)F` (configuration not stated) was tested, and the “Percent Effect” value was -90.59%.
With `COCCn1c2c(ccc1=O)CCN(C(=O)NC1CC1)CC2` the “Percent Effect” value was -102.5%.
For `CCc1cnc(C)nc1NCCN1CCOCC1`, the “Percent Effect” value was -14.69%.
For `CNc1cc(-c2cccc(CN)c2)c2cc[nH]c2n1`, the “Percent Effect” value was -44.1%.
For `O=C(O)C(F)(F)F.O=C(c1ccccn1)N1C[C@H]2CCC[C@@]2(COCC2CCOCC2)C1`, the “Percent Effect” value was -43.42%.
In the case of `Cc1cc(C)cc(CN2C[C@@H]3OCCN(CC(=O)N(C)C)[C@@H]3C2)c1.O=C(O)C(F)(F)F`, the “Percent Effect” value is reported as -102.5%.
For `Cn1ccnc1C(=O)N[C@@H]1CN(Cc2ccc(F)cc2)[C@@H]2CCCO[C@@H]21.O=C(O)C(F)(F)F`, the “Percent Effect” value was -85.57%.
For `Cc1nn(C)c(N2CCCN(C)CC2)c1CNC(=O)CC(C)(C)C`, the “Percent Effect” value was -44.23%.
`NC(=O)N1CCCC(C(=O)NCc2ccccc2OC(F)(F)F)C1` (configuration not stated) was tested, and the “Percent Effect” value was -135.5%.
In the case of `COc1nccnc1-c1cc(NC2CCCC2)nc2[nH]ccc12`, the “Percent Effect” value is reported as 19.53%.
With `CS(=O)(=O)NC1CCCN(Cc2ccc(OCc3ccccn3)cc2)C1` (configuration not stated) the “Percent Effect” value was -34.46%.
In the case of `CC(C)NC(=O)c1nnn(-c2ccccc2)c1C1CC1`, the “Percent Effect” value is reported as -103.7%.
For `Cc1cc(Br)ccc1NCc1ccc(C(=O)N(C)C)[nH]1`, the “Percent Effect” value was -35.81%.
In the case of `O=C1CC(c2ccc(C(=O)O)cc2)c2c(sc3c2CCCC3)N1` (configuration not stated), the “Percent Effect” value is reported as -5.696%.
In the case of `COc1ccc(C(C)NC(=O)N2CCNC(=O)CC2)cc1F` (configuration not stated), the “Percent Effect” value is reported as -89.17%.
`CN1CC[C@H](N(Cc2ccccc2)C2COC2)C[C@H](O)C1` was tested, and the “Percent Effect” value was 43.99%.
